Inconclusive results are not listed. The source made the active and inactive calls. Calls follow the shape of the full dose curve.
target: Progesterone receptor (Homo sapiens) (UniProt P06401); test: qHTS assay to identify small molecule agonists of the progesterone receptor (PR) signaling pathway (AID 1346784); settings: PR-UAS-bla HEK293T, beta-lactamase FRET ratio, 16 h; series mostly up to 92.4 µM; activation: at the top concentration; also: nearly all actives have a fitted effect of over 30% in size
From the text: U.S. Tox21 Program National Center for Advancing Translational Sciences [NCATS] NIH Chemical Genomics Center [NCGC] U.S. Environmental Protection Agency [EPA] National Institutes of Environmental Health Sciences [NIEHS] National Toxicology Program [NTP] U.S. Food and Drug Administration [FDA] […] Endocrine disrupting chemicals (EDCs) and their interactions with steroid hormone receptors like PR causes disruption of normal endocrine function. To identify the compounds that activate PR signaling, a PR-UAS-bla GripTite cell line i.e. PR-UAS-bla HEK 293T (Invitrogen, Carlsbad, CA, USA) containing a beta-lactamase reporter gene under the control of an Upstream Activator Sequence (UAS) was used to screen Tox21 10K compound library.
Tox21 Assay Protocol Summary: PR-UAS-bla HEK 293T cells were dispensed at 3,000 cells/5 uL of assay medium containing 2% charcoal stripped FBS per well into black wall/clear-bottom 1536-well plates using a Multidrop Combi (ThermoFisher Scientific, Waltham, MA) dispenser. After the assay plates were incubated at a 37C and 5% CO2 for 6hr, 23 nL of compounds dissolved in DMSO, positive controls or DMSO only was transferred to the assay plate by a Pintool station (Kalypsys, San Diego, CA). The plates were incubated at 37C and 5% CO2 for 16hr. Then 1 uL of LiveBLAzer B/G FRET substrate was added using a BioRAPTR FRD (Flying Reagent Dispenser, Aurora Discovery, San Diego, CA). After the plates were incubated at room temperature for 2 hours, fluorescence intensity was measured by an Envision plate reader (PerkinElmer, Shelton, CT).
% is scaled to controls: 0 for no effect and ±100 for the full control effect.

Progesterone receptor (Homo sapiens), sequence (P06401 whole entry, looked up): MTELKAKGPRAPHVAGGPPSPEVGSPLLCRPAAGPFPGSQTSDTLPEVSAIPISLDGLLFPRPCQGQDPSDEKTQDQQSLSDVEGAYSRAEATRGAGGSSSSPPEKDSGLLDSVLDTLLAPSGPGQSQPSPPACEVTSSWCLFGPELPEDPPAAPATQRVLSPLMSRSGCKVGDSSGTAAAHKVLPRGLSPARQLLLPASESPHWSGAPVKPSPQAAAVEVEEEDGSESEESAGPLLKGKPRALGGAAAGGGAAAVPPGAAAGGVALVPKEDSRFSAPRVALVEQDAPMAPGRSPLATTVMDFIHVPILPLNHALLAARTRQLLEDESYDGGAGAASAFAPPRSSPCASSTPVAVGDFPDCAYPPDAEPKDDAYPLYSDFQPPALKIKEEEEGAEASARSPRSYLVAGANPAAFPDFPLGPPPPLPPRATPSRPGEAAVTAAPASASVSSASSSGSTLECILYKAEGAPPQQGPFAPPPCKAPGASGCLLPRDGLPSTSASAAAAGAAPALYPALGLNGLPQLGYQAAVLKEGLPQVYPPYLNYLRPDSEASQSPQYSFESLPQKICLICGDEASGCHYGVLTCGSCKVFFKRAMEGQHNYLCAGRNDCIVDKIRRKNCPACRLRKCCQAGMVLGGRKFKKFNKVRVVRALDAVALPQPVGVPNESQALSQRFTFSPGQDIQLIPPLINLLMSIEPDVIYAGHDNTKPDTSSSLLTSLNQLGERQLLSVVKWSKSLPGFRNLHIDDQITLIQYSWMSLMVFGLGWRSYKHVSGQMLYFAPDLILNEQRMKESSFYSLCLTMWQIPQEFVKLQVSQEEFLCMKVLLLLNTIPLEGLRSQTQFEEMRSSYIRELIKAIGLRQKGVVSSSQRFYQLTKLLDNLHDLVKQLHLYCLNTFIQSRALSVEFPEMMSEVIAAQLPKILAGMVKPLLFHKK

Structure (SMILES)	activation
c1coc(-c2nc3ccccc3[nH]2)c1	-0.602% (inactive)
COC(=O)c1ccccc1S(=O)(=O)NC(=O)Nc1nc(C)cc(C)n1	1.33% (inactive)
CCC1(c2ccccc2)C(=O)N=C(O)NC1=O (stereo not given)	-5.45% (inactive)
CNC(=O)Oc1ccccc1C1OCCO1	-0.629% (inactive)
CC(C)CP(=S)(S)CC(C)C	2.19% (inactive)
CC(=O)[C@H]1CC[C@H]2[C@@H]3CC[C@H]4C[C@H](O)CC[C@]4(C)[C@H]3C(=O)C[C@]12C	0.119% [at 42.5 µM] (inactive)
CC1=C(C(=O)Nc2ccccc2)S(=O)(=O)CCO1	-9.39% (inactive)
CCC#N	-0.0866% (inactive)
O=c1oc2ccccc2c(O)c1C1CCCc2ccccc21 (stereo not given)	-1.43% (inactive)
CN1CCC(O)(c2ccc(F)cc2)C(C(=O)c2ccc(F)cc2)C1 (stereo not given)	-2.72% [at 42.5 µM] (inactive)
C[C@@H]1CN(C2CCC(C#N)(c3ccc(F)cc3)CC2)CC[C@]1(C(=O)O)c1ccccc1 (stereo not given in full)	-2.06% [at 42.5 µM] (inactive)
CNNC	0.126% (inactive)
Cc1coc2c1CCC(C)C2 (stereo not given)	2.54% (inactive)
CC(C)(C)NCC(O)c1cc(Cl)c(N)c(Cl)c1 (stereo not given)	0.681% [at 42.5 µM] (inactive)
CCC/C(=N\OCC)C1=C(O)CC(CC(C)SCC)CC1=O (stereo not given)	1.16% (inactive)
COc1cccc(C(=O)NN(C(=O)c2cc(C)cc(C)c2)C(C)(C)C)c1C	-1.89% (inactive)
Oc1c(Cl)cccc1Cl	-0.41% (inactive)
CCN(Cc1ccc(Cl)nc1)/C(=C/[N+](=O)[O-])NC	1.16% [at 42.5 µM] (inactive)
COc1ccc2c(c1OC)CN1CCc3cc4c(cc3C1C2)OCO4 (stereo not given)	3.71% [at 42.5 µM] (inactive)
O=P(O)(Oc1ccccc1)Oc1ccccc1	-0.935% (inactive)

Structure (SMILES)	activation
N#Cc1ccncc1	0.102% (inactive)
COc1cc(OC)nc(Sc2cccc(Cl)c2C(=O)O)n1	0.0395% (inactive)
COc1cccc2c1cc([N+](=O)[O-])c1c(C(=O)O)cc3c(c12)OCO3	-18.6% (inactive)
CCC(C)n1c(=O)[nH]c(C)c(Br)c1=O (stereo not given)	-2.77% (inactive)
CC(=O)Nc1cc([As](=O)(O)O)ccc1O	-1.69% [at 42.5 µM] (inactive)
CCOC(=O)CP(=O)(OCC)OCC	-0.844% (inactive)
Cc1cc(C)nc(Nc2ccccc2)n1	-1.52% (inactive)
C[C@H]1CCC[C@H](O)CCCCCc2cc(O)cc(O)c2C(=O)O1	-0.468% (inactive)
CCCCOC(=O)c1ccccc1N	0.597% (inactive)
Nc1c(Br)cc([N+](=O)[O-])cc1[N+](=O)[O-]	3.66% (inactive)
O=[N+]([O-])c1cccc(O)c1	-0.402% (inactive)
CC(C(=O)c1ccccc1)N(C)C (stereo not given)	-0.186% [at 42.5 µM] (inactive)
O=C1OC(=O)C2C1C1(Cl)C(Cl)=C(Cl)C2(Cl)C1(Cl)Cl (stereo not given)	0.382% (inactive)
COC(=O)C(c1ccccc1)C1CCCCN1 (stereo not given)	-0.78% (inactive)
O=NN1CCCCC1	1.57% (inactive)
CCC(=O)C(CCN(C)C)(c1ccccc1)c1ccccc1	-3.94% [at 42.5 µM] (inactive)
Cc1cnc[nH]1	0.689% (inactive)
CNC(=O)N(C)c1nc2ccccc2s1	-0.31% (inactive)
O=C(N[C@H]1CN2CCC1CC2)c1cc2ccoc2cn1	-0.546% (inactive)
O=[N+]([O-])c1cccc2cccnc12	1.16% (inactive)
